experiment: small-molecule microarray binders of probe aDKK1, primary screen, biochemical, biotinylated probe, 635/667 nm fluorescence (AID 1099); conditions: higher = more signal;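 further: score merges 667nm spot fluorescence with signal to noise across triplicate slides; reference of the scale not given here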

| Structure (SMILES) | composite z-score |
| --- | --- |
| CC(C)=CCCC(C)=CCON=C1C[C@@H](O)[C@@H](O)[C@@H]2[C@@H]3C(=O)N(c4ccc(F)cc4F)C(=O)[C@@H]3CC[C@@H]12 | -0.324 |
| CCc1cc2c(nc1CC)CCN(CCC(C)=NO[C@H](C)c1cn([C@H](CO)Cc3ccccc3)nn1)C2 | -0.144 |
| COC(=O)[C@H](C)NC(=O)CCC1CC(OC(=O)NCCc2ccc(F)cc2)CC2(CCCC(COC(=O)NCCC(C)C)O2)O1 (stereo not given in full) | -0.185 |
| CCN1C(=O)[C@@H]2[C@H]3C(=CC[C@@H]2C1=O)C1(OCCCO1)[C@H]1O[C@H]1[C@H]3O | 0.195 |
| CCCNC(=O)OC[C@H]1O[C@H](CCON=C(C)CCN2CCc3nc(CC)c(CC)cc3C2)C=C[C@@H]1Oc1ccc(OC)cc1 | -0.231 |
| COc1cccc([C@H]2Oc3ccc(OC)cc3C(=NO[C@H](C)c3cn([C@H](CO)Cc4ccccc4)nn3)[C@@H]2O)c1 | -0.561 |
| Cc1ccc(S(=O)(=O)n2c3ccccc3c3nnc(C(=O)c4ccccc4)nc32)cc1 | -0.153 |
| CCOC(=O)[C@H](Cc1ccccc1)NC(=O)CCC1CC(OC(=O)NCc2ccc3c(c2)OCO3)CC2(CCCC(COC(=O)NCCc3ccccc3OC)O2)O1 (stereo not given in full) | -0.0864 |
| Cn1c(=O)n2n(c1=O)[C@H]1[C@H](O)[C@@H]3O[C@@H]3C(=O)[C@H]1CC2 | -0.0838 |
| C[C@@H]1CC[C@H]2C(=O)O[C@@H](Cc3ccccc3)CN2[C@H]1c1ccc(Br)cc1 | 0.14 |
| CCOC(=O)[C@H](CC(C)C)NC(=O)CCC1CC(OC(=O)NCCc2ccc(F)cc2)CC2(CCCC(COC(=O)NCCc3ccc(Cl)cc3)O2)O1 (stereo not given in full) | -0.26 |
| CO[C@H]1COC(=O)[C@H](C)NC(=O)CC=C[C@@H](C)[C@H](OC)COC(=O)[C@@H](OCc2ccccc2)C=C[C@@H]1C | -0.747 |
| C#CCCCON=C1C[C@@H](O)[C@@H](O)[C@@H]2[C@@H]3C(=O)N(c4ccc(F)cc4F)C(=O)[C@@H]3CC[C@H]12 | -0.177 |
| O=C1C[C@@H](O)[C@@H](O)[C@@H]2[C@@H]3C(=O)N(Cc4ccc5c(c4)OCO5)C(=O)[C@@H]3CC[C@H]12 | -0.312 |

experiment: small-molecule microarray binders of probe aCHRDL2, primary screen, biochemical, biotinylated probe, 635/667 nm fluorescence (AID 1100); conditions: higher = more signal

| Structure (SMILES) | composite z-score |
| --- | --- |
| COc1ccc(O[C@H]2C=C[C@@H](c3ccccc3)O[C@@H]2CON=CC[C@@H]2C=C[C@H](OC(C)=O)[C@@H](COC(C)=O)O2)cc1 | 0.0216 |
| CO[C@H]1COC(=O)CC=C[C@@H](C)[C@H](NS(=O)(=O)c2ccc(C)cc2)COC(=O)CCC[C@@H]1C | -0.689 |
| CON=CC[C@@H]1C=C[C@H](OC(C)=O)[C@@H](COC(C)=O)O1 | -0.0937 |
| C=COC[C@@H]1CN2[C@@H](CC[C@@H](C)[C@@H]2c2ccc(Br)cc2)C(=O)O1 | -0.0905 |
| O=C1[C@H]2[C@H]3[C@H](O)[C@H](O)CC(=NOCc4ccccc4)[C@@H]3CC[C@H]2C(=O)N1Cc1ccc2c(c1)OCO2 | -0.453 |
| COC(=O)NCC=Cc1nc(CCCO)co1 | -0.576 |
| CO[C@H]1COC(=O)CC=C[C@H](C)[C@@H](OC)COC(=O)[C@@H](C)COC(=O)CC=C[C@@H]1C | -1.66 |
| COC(=O)[C@@H]1CC[C@H](C)[C@@H](c2ccc(C)cc2)N1C(=O)c1ccc(C=NOC[C@@H](C)[C@H](OCc2ccccc2)C(C)C)cc1 | -0.233 |
| COC(=O)CC=C[C@@H](C)[C@@H](C=NO[C@@H]1O[C@H](COC(C)=O)[C@@H](OC(C)=O)[C@H](OC(C)=O)[C@H]1OC(C)=O)NS(=O)(=O)c1ccc(C)cc1 | -0.645 |
| CCOC(=O)[C@H](CC(C)C)NC(=O)CCC1CC(OC(=O)NCc2cccc3ccccc23)CC2(CCCC(COC(=O)NCCOc3ccccc3)O2)O1 (stereo not given in full) | -0.383 |
| COc1cccc([C@H]2Oc3ccc(OC)cc3C(=NO[C@@H](C)c3cn([C@H](CO)Cc4ccccc4)nn3)[C@@H]2O)c1 | -0.303 |
| COC(=O)CC=C[C@@H](C)[C@@H](C=NOC[C@H]1O[C@H](c2ccccc2)C=C[C@@H]1Oc1ccc(OC)cc1)NS(=O)(=O)c1ccc(C)cc1 | 0.674 |
| C=CC1=C[C@H](O)[C@@H]2O[C@@H]2C12OCCCO2 | -0.136 |
| COC(=O)CC=C[C@@H](C)[C@H](OCc1cccc(-c2ccccc2)c1)C1CCCCC1 | -0.223 |
| CC(C)CON=C1C[C@@H](O)[C@@H](O)[C@@H]2[C@@H]3C(=O)N(Cc4ccc5c(c4)OCO5)C(=O)[C@@H]3CC[C@H]12 | -0.608 |
| COc1ccc(O[C@H]2C=C[C@@H](c3ccccc3)O[C@@H]2CON=C(C)C)cc1 | 0.755 |

Source: PubChem BioAssay
